pCIP destab: p/CIP-EGFP fusion destabilizers, primary screen, fluorescence, F442A cells | Q05BA5 | 16 h | decrease of EGFP signal, % at 10 µM | actives 0.01% (n = 290,000);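 active = EGFP signal decrease of at least 30% at 10 µM or well 3 SD below plate mean, unless failing retest; inactive = the rest, including hits failing retest or dose response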
SUMO HTRF inh: inhibitors of in vitro SUMOylation cascade, primary screen, biochemical, HTRF, uHTS; inhibition, % at 35 µM; actives 0.36% (n = 290,000); HTRF SUMOylation assay, SAE1/SAE2 + UBC9; SUMO-conjugating enzyme UBC9 (Homo sapiens), P63279; AID 2006, 2009; in the data active = inhibition above about 50%, passing the limit was not always enough; inconclusive = no clear call, values can overlap the other calls
Target sequence (P63279 whole entry, looked up): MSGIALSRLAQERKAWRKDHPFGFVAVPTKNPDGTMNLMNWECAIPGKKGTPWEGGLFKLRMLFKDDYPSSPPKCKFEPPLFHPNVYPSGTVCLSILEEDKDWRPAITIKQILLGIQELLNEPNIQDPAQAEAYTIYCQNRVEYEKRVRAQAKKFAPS
PHOSPHO1 block: PubChem AID 1565 | recombinant PHOSPHO1, absorbance phosphatase assay | inhibition, % at 13.3 µM | actives 1.1% (n = 290,000); in the data active = inhibition above about 60%
Target sequence (Q8TCT1 whole entry, looked up): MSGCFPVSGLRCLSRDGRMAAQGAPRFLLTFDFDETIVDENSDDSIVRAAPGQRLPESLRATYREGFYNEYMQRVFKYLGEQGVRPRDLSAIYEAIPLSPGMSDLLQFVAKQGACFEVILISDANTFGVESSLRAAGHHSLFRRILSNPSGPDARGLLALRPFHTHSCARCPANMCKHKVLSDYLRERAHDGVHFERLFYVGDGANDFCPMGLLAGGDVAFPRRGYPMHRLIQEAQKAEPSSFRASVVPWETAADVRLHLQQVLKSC
NadD block: inhibitors of S. aureus NadD, primary screen, biochemical, colorimetric, uHTS; Nicotinate-nucleotide adenylyltransferase NadD (Staphylococcus aureus N315); purified NadD enzyme, colorimetric absorbance read-out; inhibition, % at 20 µM; actives 0.78% (n = 360,000); AID 602399, 2012; in the data active = inhibition above about 26%
NadD conf: inhibitors of S. aureus NadD, confirmation, biochemical, colorimetric, single concentration; shares compounds with NadD block; purified S. aureus NadD, colorimetric enzyme assay; inhibition, % at 20 µM; actives 13% (n = 2,000); in the data active = inhibition mostly above about 42%, no sharp cut-off; inactive = mostly below about 42%
* hit, by the source's call; ? = inconclusive; nt = not tested or not shown. Hits are enriched below; roughly 1.8% of the tested compounds scored in any of these assays.

SMILES | pCIP destab | SUMO HTRF inh | PHOSPHO1 block | NadD block | NadD conf
O=C(NCc1cccc(C(F)(F)F)c1)c1csc([C@@H]2C[C@H](O)[C@@H](CO)O2)n1 | nt | nt | nt | -2.5 | nt
CCOc1ccc(NC(=O)C(=O)NCc2ccncc2)cc1 | -1.1 | 8.8 | 68.4* | -1.9 | nt
N#Cc1c(SCC(=O)Nc2nc3ccccc3s2)sc2c(O)cc(=O)[nH]c12 | nt | nt | nt | 17.6 | nt
COc1ccc(OC)c(C(O)c2ncc(-c3cccc4ccccc34)[nH]2)c1 (centres undefined) | nt | nt | nt | 1.3 | nt
C[C@@H]1CN([C@@H](C)CO)C(=O)Cc2cc(NC(=O)Nc3cccc4ccccc34)ccc2O[C@@H]1CN(C)Cc1ccc(C(F)(F)F)cc1 | nt | nt | nt | 31.3* | 9.3
COc1ccc(C(=O)CC(C(=O)O)c2ccc3c(c2)OCO3)cc1OC (centres undefined) | nt | nt | nt | 0.2 | nt
O=C1C=C(N2CCN(c3ccccn3)CC2)C(=O)c2c(O)ccc(O)c21 | nt | nt | nt | 10.0 | nt
Cc1nn(-c2ccc([N+](=O)[O-])cc2)c2c1C(c1cccc(Br)c1)N1C(=N2)C(=O)Nc2ccccc21 (centres undefined) | -8.0 | 17.7 | 3.9 | 31.5* | 12.7
CC(OC(=O)/C=C/c1ccco1)C(=O)NC1CCCCC1 (centres undefined) | nt | nt | nt | -2.4 | nt
O=C(NCCN1C(=O)S/C(=C\c2ccc(Cl)c(Cl)c2)C1=O)C1COc2ccccc2O1 (centres undefined) | 19.1 | 0.3 | 48.4 | 15.6 | nt
CC(C)Cn1c(N)c(C(=O)COC(=O)c2cc(-c3ccco3)nc3ccccc23)c(=O)n(C)c1=O | 4.9 | 20.9 | 20.9 | 53.3* | 19.9
NC(=O)[C@H]1CC2(CC(c3cccc(NC(=O)COc4ccc(Cl)cc4)c3)=NO2)CN1C(=O)Cc1ccc([N+](=O)[O-])cc1 (some centres undefined) | -7.9 | 4.3 | 30.9 | 32.6* | 28.9
CCCCc1nc2ccccc2c(=O)n1NC(=O)c1c(O)c2c(n(CC(C)C)c1=O)CCCC2 | 3.5 | 5.5 | -15.6 | 33.0* | 14.3
COc1cccc(NC(=O)C2(C)CCN2C(=O)CC2CCCC2)c1 (centres undefined) | nt | nt | nt | -4.7 | nt
CCOC(=O)c1c(C)[nH]c(C(=O)OCC(O)=C(C#N)c2nc3ccccc3[nH]2)c1C | nt | nt | nt | 10.4 | nt
COc1ccc(-c2ccc3[nH]c4c(c3c2)CCN2C(=O)[C@@H]([C@H](C)O)[C@@H](N(C)C(=O)Nc3cc(Cl)cc(Cl)c3)C[C@@H]42)cc1 | nt | nt | nt | 30.6* | 23.4
COc1ccccc1-c1csc(C(C)(O)c2cccc(F)c2)n1 (centres undefined) | nt | nt | nt | -4.0 | nt
COC(=O)C1OC1c1cc([N+](=O)[O-])ccc1OC (centres undefined) | nt | nt | nt | 1.0 | nt
O=C(Nc1ccc2cccnc2c1)c1ccc(Br)cc1 | 13.1 | 5.4 | 33.9 | -7.7 | nt
N#Cc1c(SCC(=O)Nc2nc3ccc(Br)cc3s2)sc2c(O)cc(=O)[nH]c12 | 0.6 | 11.5 | 0.0 | 40.9* | 39.4
COc1ccc(OC)c(Nc2nc(-c3sc(NC(=O)c4ccccc4)nc3C)cs2)c1 | -8.6 | 13.5 | 33.8 | nt | nt
COCCn1c(=NC(=O)c2ccc(S(=O)(=O)N3CCOCC3)cc2)sc2cc(S(N)(=O)=O)ccc21 | 1.3 | 6.1 | 47.7 | 4.7 | nt
O=C(Nc1nc(-c2ccccc2)cs1)c1ccc2c(c1)S(=O)(=O)c1ccccc1C2=O | 0.1 | 10.9 | -6.6 | 35.3* | 5.1
C[C@@H]1CN([C@@H](C)CO)C(=O)c2cc(C3=CCCCC3)cnc2O[C@H]1CN(C)C(=O)Nc1cccc(F)c1 | nt | nt | nt | 5.1 | nt
COc1ccc(/C=N/NC(=O)c2nn(-c3ccc(Cl)cc3)c(=O)c3c(N)scc23)cc1 | -8.0 | 25.0 | 99.7* | 55.1* | 42.6
SMILES | pCIP destab | SUMO HTRF inh | PHOSPHO1 block | NadD block | NadD conf
Cc1nn(CC(=O)Nc2ccc3c(c2)nc2n3CCN(C3CCCCC3)C2)c(=O)c2ccccc12 | 0.0 | 37.2 | 52.5 | 31.7* | 13.1
C=C1CN(Cc2ccccc2)S(=O)(=O)c2ccccc21 | 2.8 | 6.1 | 40.2 | 42.3* | 32.1
COCCNC(=O)C1CCCN(C(=O)c2ccc3c(c2)C(C)(C)CCC3(C)C)CC1 (centres undefined) | nt | nt | nt | -3.2 | nt
CCN(CC)S(=O)(=O)c1ccc(C(=O)/C=C/c2ccc(-c3ccc([N+](=O)[O-])cc3)o2)cc1 | -9.1 | 42.7 | 5.0 | 51.7* | 9.1
O=C(O)CCN1C(=O)/C(=C\c2ccc(OCc3ccccc3)c(OCc3ccccc3)c2)SC1=S | -28.1 | 27.2 | 18.5 | 31.1* | nt
CC1(C(=O)NS(=O)(=O)c2cccc(Cl)c2)CCN1C(=O)c1ccccc1 (centres undefined) | nt | nt | nt | -0.5 | nt
Cc1ccc(Cc2cnc(N3C(=N)SC(c4ccccc4)C3=O)s2)cc1 (centres undefined) | 8.1 | -42.6 | -13.9 | 50.6* | 7.9
